The source of these data is PubChem BioAssay AID2685 (National Center for Advancing Translational Sciences (NCATS), 2010).

Screen size: about 320,000 compounds; about 2,100 (0.66%) were called active. Inconclusive results (about 53%) are left out. Calls come from the whole dose curve; as a rule, active = well fitted inhibition curve with a large enough effect in the signal ratio, with a control signal flat (not every such curve was filed as active); inconclusive = small, poorly fitted or top-dose-only effect, or effect the other way, or a change in a side signal; inactive = flat fitted curve, though single readings scatter; the % refers to the signal ratio. Only a selection was taken, and actives are over-represented in it overall.
Potency is the fitted concentration of half-maximal effect.

A short description of the test: qHTS Assay for Lipid Storage Modulators in Drosophila S3 Cells.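 For cell number change: cells counted by Cell Tracker Red CMTPX staining in the red channel.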 For lipid storage change, negative = inhibition: % is set by controls: 0 for no effect and ±100 for the full control effect. The following applies: BODIPY lipid droplet fluorescence, 18-24 h, cells fed with added oleic acid; cell number change: measured here: cell count max response; series mostly up to 46.1 µM; lipid storage change, negative = inhibition: at the top concentration. An excerpt:
NIH Molecular Libraries Probe Production Centers Network [MLPCN] NIH Chemical Genomics Center [NCGC] MLPCN Grant: 1 R03 MH085686-01 Assay Submitter (PI): Beller, Mathias; Max-Planck-Institut fur Biophysikalische Chemie NCGC Assay Overview: Storing lipids as a reservoir for energy or the anabolism of elementary metabolites is a common feature of probably all cells and is conserved from bacteria to humans. The universal cellular lipid storage organelle is the so-called lipid storage droplet (LD). Although ubiquitous, LDs share a simple structure composed of a hydrophobic core that harbors the storage lipids, which is shielded by a droplet-specific phospholipid monolayer to which proteins are attached. The current model of LD biogenesis involves an incorporation of the lipid core into the membrane leaflets of the endoplasmic reticulum (ER) followed by a subsequent budding-like maturation of a LD, which ultimately pinches off. Once released, LD volume can increase by localized lipogenesis or fusion of existing droplet. Storage lipids are re-mobilized enzymatically by lipase activity. Lipase regulation in the adipocyte is heavily studied and involves multiple components including catecholamine signaling, the LD-associated proteins Perilipin and comparative gene identification (CGI-58) and at least two lipases named hormone sensitive lipase (HSL) and adipocyte triglyceride lipase (ATGL). LD regulation outside of the adipocyte is poorly understood and only few components are known. However, there is an urgent need to learn more about ectopic fat depots as mislocalized storage of lipids, for example in the liver or muscle, is an eminent health problem associated with insulin resistance or the metabolic syndrome. We developed a laser-scanning cytometer assay to enable 1,536-well screening and combined the results of the small molecules screen with an RNAi database based on lipid storage.
Triacsin C (Sigma-Aldrich T-4540), an inhibitor of long-chain fatty acyl CoA synthetase that blocks synthesis of triglycerides, was used as a positive control for lipid under-storage. A total of 23 nL of compound solution of different concentrations were transferred to the assay plates using a Kalypsys pin tool equipped with a 1,536-pin array containing 10-nL slotted pins (FP1S10, 0.457-mm diameter, 50.8 mm long; V&P Scientific). One microliter of oleic acid (400 uM) was added, and the plate was lidded with stainless steel rubber gasket lined lids containing pinholes. […] Fluorescence was detected by excitation of the fluorophores with a 488-nm laser on an Acumen Explorer (TTP Lab Tech). The total intensity in channel 2 (500-530 nm) reflected lipid droplet accumulation. Cells were detected using channel 3 (575-640 nm) with 5-um width and 100-um depth filters. The ratio of the number of objects in PMT channel 2 over the number of objects in PMT channel 3 was also calculated. Percent activity was computed relative to an internal control (100% inhibited lipid droplet deposition due to the presence of 20 uM Triacsin C), which was added to 32 wells/plate.
For orientation: In qHTS, concentration-response curves come from the screen itself.
As for `CCCOc1ccc(/C=C2\SC(N)=NC2=O)cc1OC`, the “lipid storage change, negative = inhibition” value is 9.06% (inactive) and the cell number change was 8.06%.
For `O=c1cc2c(n[nH]1)-c1ccccc1CC2` the same measures were -0.241% (inactive) and 1.15%.
Consider `CC(C(=O)Nc1ccc2c(c1)OCCO2)N(C)Cc1c(F)cccc1Cl` (centres undefined), for which the compound was classed as inactive.
As for `COc1ccc(NS(=O)(=O)c2ccc3c(c2)N(C(C)=O)CC(C)S3)c(OC)c1` (centres undefined), the compound was called inactive and the cell number change is 6.52%.
In the case of `COC(=O)[C@@]12CCCCN1[C@H](c1ccc(SC3CCCCC3)cc1)[C@H]1C(=O)N(C)C(=O)[C@H]12`, the “lipid storage change, negative = inhibition” value is 11.4% (inactive).
For `CCc1ncc(CN2CCCC(C(=O)Nc3cccc(-c4ccc(F)cc4)c3)C2)cn1` (centres undefined), the Potency was 20.6 µM (active) and the cell number change was -24.6%.
Consider `O=C(O)CSC1c2ccccc2C(=O)N1Cc1ccccc1` (centres undefined), for which the “lipid storage change, negative = inhibition” value is 11% (inactive) and the cell number change is -11.8%.
For `C[C@H]1CN=C2N(CCNC(=O)CCC3CCCCC3)[C@H](Cc3ccc(O)cc3)CN21`, the compound was classed as inactive and the cell number change is -4.68%.
In the same order, the values of `COc1ccc(OC)c(NS(=O)(=O)c2ccc(Cl)nc2)c1` are “inactive” and 7.58%.
Regarding `Cc1nc(C)c(C(=O)Nc2ccccc2)s1`, the call was inactive and the cell number change was 13.8%.
With `CC1(C)COCN1C(=O)c1ccc(C#N)cc1`, the “lipid storage change, negative = inhibition” value was -2.88% (inactive) and the cell number change came out at 5.63%.
As for `CC[n+]1c(S(=O)(=O)[O-])ccc2ccc(C)cc21`, the “lipid storage change, negative = inhibition” value was 0.898% (inactive) and the cell number change was 3.16%.
As for `O=C(Nc1cccnc1)c1ccc2c(c1)C(=O)N(CC1CCCO1)C2=O` (centres undefined), the “lipid storage change, negative = inhibition” value is -113% (inactive) and the cell number change was 5.85%.
On to `CN(CCCN1CCOCC1)C(=O)c1cc(COc2c(F)cccc2F)on1`, for which the result was inactive.
For the compound `CC(C)(C)c1ccc(C(=O)N/N=C2\C3CN4CCN(C3)CC2(c2ccccc2)C4)cc1`, the “lipid storage change, negative = inhibition” value is 23.5% (inactive) and the cell number change amounted to 8.22%.
Take `CCCCC(=O)NS(=O)(=O)c1ccc(N=NN2CCOCC2)cc1`: the “lipid storage change, negative = inhibition” value was 1.16% (inactive) and the cell number change is -7.29%.
Turning to `CC1(C)CSC(=NCc2ccccc2)N1C(=O)c1cccc([N+](=O)[O-])c1`, the “lipid storage change, negative = inhibition” value was 8.87% (inactive) and the cell number change was 13.5%.
Turning to `COc1cccc(-c2nc(=S)c3c(o2)CCCC3)c1`, the “lipid storage change, negative = inhibition” value is 2.96% (inactive) and the cell number change was determined as 9.57%.
For `O=C(Nc1ccc(OCC(=O)N2CCOCC2)cc1)c1cncc(Br)c1` the same measures were -3.23% (inactive) and 9.01%.
As to `COC(=O)CNC(=O)C1CCC(CNS(=O)(=O)c2cccc3nsnc23)CC1` (centres undefined), the “lipid storage change, negative = inhibition” value was 20.8% (inactive) and the cell number change was -18.8%.
As for `COc1ccc(-c2cc(=O)oc3cc(OCc4nn[nH]n4)ccc23)cc1`, the “lipid storage change, negative = inhibition” value was 11.3% (inactive) and the cell number change was determined as 14.9%.
`C=CCNC(=S)N1CC2(C)CN(C(=S)NCC=C)CC(C)(C1)C2=O`: the “lipid storage change, negative = inhibition” value is -3.79% (inactive) and the cell number change turned out to be 9.2%.
For `Cc1cc(=O)n2nc(N3CCCC(C(=O)NCc4ccccc4Br)C3)sc2n1` (centres undefined), the Potency was 1.46 µM (active) and the cell number change was -27.4%.
For `C=CCOc1ccccc1CN(CCc1ccccc1)C(=O)c1cccc(S(C)(=O)=O)c1`, the Potency is 4.11 µM (active) and the cell number change was 1.8%.
On to `COc1cc2c(C(=O)N(C)c3ccc(F)cc3)cn(C)c(=O)c2cc1OC`, for which the “lipid storage change, negative = inhibition” value is 19.8% (inactive) and the cell number change is -28.8%.
With `O=C(/C=C/c1cccnc1)c1ccc([N+](=O)[O-])cc1`, the “lipid storage change, negative = inhibition” value was -21.5% (inactive) and the cell number change stood at 10.1%.
With `C=CCN1C(=O)C(C(C)CC)NC1=S` (centres undefined), the Potency is 7.31 µM (active) and the cell number change was -18.2%.
For `Cc1ccc(NC(=O)c2ccccc2OCc2c(C)noc2C)cc1S(=O)(=O)N(C)C`, the “lipid storage change, negative = inhibition” value was 3.93% (inactive) and the cell number change is -11.7%.
As for `Cc1ccccc1S(=O)(=O)Cc1ccc(C(=O)NC(C)c2ccccc2)o1` (centres undefined), the result was inactive.
Turning to `CCc1ccc(N2C(=O)C3NN=C(C(=O)OCc4ccccc4)C3C2=O)cc1` (centres undefined), the “lipid storage change, negative = inhibition” value is -5.22% (inactive) and the cell number change came out at 22.8%.
With `Cc1ccccc1NS(=O)(=O)c1ccc(OCC(=O)NCc2ccccn2)cc1`, the “lipid storage change, negative = inhibition” value is 5.38% (inactive) and the cell number change is 6.59%.
Turning to `COc1ccc(-c2nc(SCC(=O)NC3CCCCC3)n[nH]2)cc1`, the outcome was inactive and the cell number change was -21.7%.
As for `Cc1cc(C)n2nc(C(=O)Nc3cccc(S(=O)(=O)N(C)c4ccccc4)c3)nc2n1`, the Potency was 11.6 µM (active) and the cell number change is -15.3%.
Take `O=C(Cn1nc(Cc2cccnc2)c2ccccc2c1=O)Nc1cccnc1Cl`: the “lipid storage change, negative = inhibition” value is 3.38% (inactive) and the cell number change amounted to 1.33%.
Turning to `CC1CCN(CCCNC(=O)C2CCN(S(=O)(=O)N3CCC4(CC3)OCCO4)CC2)CC1`, the outcome was inactive and the cell number change was 1.22%.
As to `O=C1CC(c2ccccc2)CN1S(=O)(=O)c1ccccc1` (centres undefined), the Potency was 20.6 µM (active) and the cell number change is -20.2%.
For `CN(CC(=O)O)S(=O)(=O)c1ccc(F)cc1`, the call was inactive and the cell number change was found to be 12.3%.
In the case of `CN(C)c1ccc(C(=O)/C=C/c2cccnc2)cc1`, the “lipid storage change, negative = inhibition” value was -2.87% (inactive) and the cell number change was -3.58%.
`COC(=O)C1=CN(c2cccc(C(F)(F)F)c2)C=C(C(=O)OC)C1c1ccc(O)c(OC)c1`: the “lipid storage change, negative = inhibition” value was 2.64% (inactive) and the cell number change was -17.2%.
As to `CCN(c1ccccc1)S(=O)(=O)c1ccc2[nH]c(=O)[nH]c2c1`, the compound was classed as inactive and the cell number change was 8.44%.
Regarding `CC1(C)CC(O)C(C)(C)N1O` (centres undefined), the “lipid storage change, negative = inhibition” value was -10.4% (inactive) and the cell number change was 0.759%.
For `O=C(COc1ccc(F)cc1)NCCCn1ccnc1`, the Potency was 25.9 µM (active) and the cell number change is -6.85%.
Regarding `Cc1ccccc1S(=O)(=O)Oc1ccccc1C(=O)Oc1ccccc1`, the “lipid storage change, negative = inhibition” value is -2.83% (inactive) and the cell number change was -11.7%.
In the same order, the values of `Cc1cc(/C=N/Nc2nc(N3CCOCC3)nc(N3CCOCC3)n2)c(C)n1-c1ccccc1` are 0.381% (inactive) and 2.32%.
